Inconclusive results are not listed. Where a call stands in place of a potency, no number is given. Active and inactive are the calls of the source. The call rests on the fitted dose curve; in most records, active means well fitted curve in the direction sought with a large enough effect; inconclusive means small, poorly fitted or top-dose-only effect, or another doubt; inactive means no such curve, though single readings can be large; an effect the other way counts as inactive or inconclusive.
Assays:
[1] = qHTS assay to identify small molecule inhibitors of chordoma cells - UCH-2 (AID 1259356)
[2] = P-glycoprotein substrates identified in KB-8-5-11 adenocarcinoma cell line, qHTS therapeutic library screen (AID 1346987); further: nearly all actives have a fitted effect of over 65% in size
Summary of the method: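 In this qHTS, P-gp-rich KB-8-5-11 cells received library compounds across a concentration range. Viability was quantified by luminescence after 72 h at 37 degree C.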
Potency means the concentration at half of the fitted maximal effect.

Row | Structure (SMILES) | Potency [1] | Potency [2]
1 | O=c1n(Cl)c(=O)n(Cl)c(=O)n1Cl | inactive | inactive
2 | CN(C)C(=O)Oc1cc(OC(=O)N(C)C)cc(C(O)CNC(C)(C)C)c1 (stereo unspecified) | inactive | inactive
3 | C[C@@H]1O[C@@H](O[C@@H]2C=C3CC[C@@H]4[C@H](CC[C@]5(C)[C@@H](c6ccc(=O)oc6)CC[C@]45O)[C@@]3(C)CC2)[C@H](O)[C@H](O)[C@H]1O | 24.8 nM (active) | 19.7 nM (active)
4 | C[C@H]1C(=O)O[C@@H]2CCN3CC=C(COC(=O)[C@](C)(O)[C@]1(C)O)[C@H]23 | inactive | inactive
5 | C[C@H](N)[C@H](O)c1ccc(O)c(O)c1 | inactive | inactive
6 | C[N+]1(CCC(C(N)=O)(c2ccccc2)c2ccccc2)CCCCC1 | inactive | inactive
7 | NC(=O)OCCCc1ccccc1 | inactive | inactive
8 | C[C@]12CC[C@H]3[C@@H](CC=C4C[C@@H](O)CC[C@@]43C)[C@@H]1CC[C@@H]2O | inactive | 11600 nM (active)
9 | NCc1cccnc1 | inactive | inactive
10 | CC(C)(C)OC(=O)c1ncn2c1[C@@H]1CCCN1C(=O)c1c(Br)cccc1-2 | inactive | inactive
11 | c1ccc2nc(N3CCNCC3)ccc2c1 | inactive | inactive
12 | CCCC[N+]1(C)[C@@H]2CC(OC(=O)[C@H](CO)c3ccccc3)C[C@H]1[C@@H]1O[C@@H]12 (stereo partly specified) | inactive | inactive
13 | COP(=O)(OC)OC=C(Cl)Cl | inactive | inactive
14 | CC(C)NCC(O)c1ccc(N)c(C#N)c1 (stereo unspecified) | inactive | inactive
15 | C#C[C@]1(O)CC[C@H]2[C@@H]3CCC4=CC(=O)CCC4=C3C=C[C@@]21CC | inactive | 2060 nM (active)
16 | CC(C)[N+](C)(CCC(C(N)=O)(c1ccccc1)c1ccccc1)C(C)C | inactive | inactive
17 | OC(c1ccccc1)(c1ccccc1)C1CCNCC1 | inactive | inactive

Row | Structure (SMILES) | Potency [1] | Potency [2]
18 | COCC(=O)N(c1c(C)cccc1C)C(C)C(=O)OC (stereo unspecified) | inactive | inactive
19 | N#Cc1nn(-c2c(Cl)cc(C(F)(F)F)cc2Cl)c(N)c1S(=O)C(F)(F)F (stereo unspecified) | inactive | inactive
20 | CNC(=O)Oc1cccc2ccccc12 | inactive | inactive
21 | Oc1ccc2[nH]cc(CCCCN3CC=C(c4ccccc4)CC3)c2c1 | inactive | inactive
22 | CC(C)C(Br)C(=O)NC(N)=O (stereo unspecified) | inactive | inactive
23 | Oc1c(Br)cc(Br)cc1Br | inactive | inactive
24 | c1cc2c(c(N3CCNCC3)c1)OCCO2 | inactive | inactive
25 | CCS(=O)(=O)C(C)(C)S(=O)(=O)CC | inactive | inactive
26 | CCC1(c2cccc(O)c2)CCCCN(C)C1 (stereo unspecified) | inactive | inactive
27 | C[C@]12CC[C@H](O)CC1=CC[C@@H]1[C@@H]2CC[C@]2(C)C(=O)CC[C@@H]12 | inactive | inactive
28 | CCCCCCCCC(=O)NCc1ccc(O)c(OC)c1 | inactive | inactive
29 | CN1CCc2cc(Cl)c(O)cc2[C@H]2c3ccccc3CC[C@@H]21 | inactive | inactive
30 | CCOC(=O)c1cncn1C(C)c1ccccc1 (stereo unspecified) | inactive | inactive
31 | CCN(Cc1ccc(Cl)nc1)/C(=C/[N+](=O)[O-])NC | inactive | inactive
32 | COc1ccc(CN2CCNCC2)c(OC)c1OC | inactive | inactive
33 | OC(O)C(Cl)(Cl)Cl | inactive | inactive
